Laboratory results: article PMC4336329 (PLoS ONE, 2015)
Screen size: about 310,000 compounds; about 14,000 (4.5%) showed an effect of 50% or more. Effects have a minus sign here. The full list was thinned out, with strong results kept by preference.

What follows are molecules tested against human ether-à-go-go-related gene (hERG) potassium channel (human, UniProt Q12809) (assay: primary screen, population patch clamp on CHO cells stably expressing hERG; higher = less effect of the substance).
Protocol: Briefly, Chinese hamster ovary (CHO) cells stably expressing the hERG channel were dislodged from tissue culture flasks and dispensed into PPC plates. […] During the recording, background leak currents were estimated by a 100 ms step to -80 mV from an initial holding potential of -70 mV and subtracted from the subsequent current measurement. The campaign was conducted in two phases using slight differences in recording protocol. In the first phase, the initial voltage pulse used a 100 ms step to -30 mV from a holding potential of -70 mV, a 2 s conditioning step to +25 mV, and a 2 s test step to -30 mV. During the second phase of the screen, the potential during the conditioning step was raised to +45 mV. In both phases of the campaign, a secondary voltage pulse was applied using the same parameters as the second phase initial pulse. The initial and secondary pulses were applied in the absence of compound, and upon application of 1 μM and 10 μM test concentrations. […]
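Note: peak tail current of the secondary pulse compared with the same well before compound.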

human ether-à-go-go-related gene (hERG) potassium channel, sequence (Q12809 whole entry, looked up): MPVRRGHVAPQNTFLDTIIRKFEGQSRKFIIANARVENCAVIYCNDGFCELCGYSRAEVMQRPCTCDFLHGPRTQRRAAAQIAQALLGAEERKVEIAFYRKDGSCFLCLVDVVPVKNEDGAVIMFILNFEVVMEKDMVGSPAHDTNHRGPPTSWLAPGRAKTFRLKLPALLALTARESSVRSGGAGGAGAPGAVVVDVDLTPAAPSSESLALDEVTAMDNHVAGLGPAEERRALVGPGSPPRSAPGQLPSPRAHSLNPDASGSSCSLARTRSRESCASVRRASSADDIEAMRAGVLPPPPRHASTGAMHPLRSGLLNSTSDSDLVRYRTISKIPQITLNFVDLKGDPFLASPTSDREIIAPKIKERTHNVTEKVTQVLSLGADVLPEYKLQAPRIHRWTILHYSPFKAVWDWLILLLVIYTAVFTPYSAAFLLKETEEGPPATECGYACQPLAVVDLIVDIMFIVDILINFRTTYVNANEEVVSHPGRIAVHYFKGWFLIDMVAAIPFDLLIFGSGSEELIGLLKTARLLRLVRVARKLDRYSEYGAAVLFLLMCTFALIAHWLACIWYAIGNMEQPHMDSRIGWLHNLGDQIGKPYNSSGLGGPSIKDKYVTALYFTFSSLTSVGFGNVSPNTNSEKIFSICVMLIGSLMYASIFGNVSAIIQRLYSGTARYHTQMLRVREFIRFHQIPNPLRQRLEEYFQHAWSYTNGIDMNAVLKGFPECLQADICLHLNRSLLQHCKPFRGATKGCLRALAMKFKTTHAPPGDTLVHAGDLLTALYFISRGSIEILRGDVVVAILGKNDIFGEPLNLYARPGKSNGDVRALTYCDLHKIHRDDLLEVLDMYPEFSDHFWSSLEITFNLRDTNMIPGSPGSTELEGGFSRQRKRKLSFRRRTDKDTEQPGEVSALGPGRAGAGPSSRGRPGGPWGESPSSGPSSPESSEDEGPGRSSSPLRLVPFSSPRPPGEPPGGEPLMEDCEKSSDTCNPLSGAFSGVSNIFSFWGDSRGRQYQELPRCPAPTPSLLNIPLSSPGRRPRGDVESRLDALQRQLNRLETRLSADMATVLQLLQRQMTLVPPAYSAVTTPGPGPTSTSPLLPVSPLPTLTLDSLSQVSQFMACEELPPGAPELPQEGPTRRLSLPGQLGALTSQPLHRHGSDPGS

Structure (SMILES)	hERG current change (%, negative = inhibition) at 10uM [%]
O=C(/C=C/c1ccc(Cl)cc1)N1CCN(c2ccc(Cl)cc2[N+](=O)[O-])CC1	-92.9
CC(C)c1ccc(CNc2c([N+](=O)[O-])c(=O)oc3ccccc23)cc1	14.2
CN1CCN(CC(O)(c2ccc(Cl)cc2)c2ccc(Cl)cc2)CC1	-73.3
C=CCn1c(O)c(C(C)=NC2CCN(Cc3ccccc3)CC2)c(=O)[nH]c1=O	-55.7
O=C(c1ccc(N2CCCCC2)c([N+](=O)[O-])c1)N1CCN(S(=O)(=O)c2ccccc2)CC1	-49.9
Cn1c2c(c(=O)n(C)c1=O)CN(Cc1ccco1)CN2	4.7
O=C(NCC12CC3CC(C1)CC(CNC(=O)N1CCCC1)(C3)C2)N1CCCC1	-3.73
CCOC(=O)N1CCN(C(=O)CNC(=O)c2nn(-c3ccc(OC)cc3OC)c(=O)c3ccccc23)CC1	-4.94
O=C(CNC(=O)c1ccc(Oc2ccccc2)cc1)OCc1ccc(Br)cc1	-0.714
O=C(NCc1ccccc1Cl)C1CCCN(c2ncnc3c2nc2n3CCCCC2)C1 (centres unmarked)	-60.8
O=C(Nc1cccnc1)c1cc(S(=O)(=O)N2CCOCC2)ccc1Br	-35.8
CCn1c2ccc(F)cc2c2nnc(NN)nc21	-9.93
COc1ccccc1N1CCN(C/C(C)=C/c2ccccc2)CC1	-63.4
COc1cc(/C=C/c2nc3ccccc3c(=O)[nH]2)cc(Br)c1O	30.6
CCOc1ccc(CN(C)CC(=O)c2c(N)n(Cc3ccccc3)c(=O)n(CC)c2=O)cc1OC	-75.5
NC(=O)C1CCN(CC(O)COc2ccc(-c3ccccc3)cc2)CC1 (centres unmarked)	-34.4
COc1ccccc1C1Nc2cccc3cccc(c23)N1	-50.7
CCOC(=O)c1ccc(-c2ccc3c(c2)CCC3)nc1C	12.6
CCc1ccc(NC(=O)Nc2ccncc2)cc1	-20.9
CCCOC(=O)c1ccc(OCC(O)CN2CCN(C(=O)c3ccccc3)CC2)cc1.Cl (centres unmarked)	-73.7
CCn1c(=N)n(CC(=O)c2cccc(OC)c2)c2ccccc21	-16.6
CCN1CCc2c(C#N)c(NCc3ccccc3)nc(NCCO)c2C1	-51.6
COc1ccc(Cn2nnnc2C(c2ccc(C)cc2)N2CCN(C3CCCC3)CC2)cc1.Cl (centres unmarked)	-63.8

Structure (SMILES)	hERG current change (%, negative = inhibition) at 10uM [%]
Cc1ccc(CC2CC(=O)N(CCc3ccc4c(c3)OCO4)C2=O)cc1 (centres unmarked)	3.17
CCCCn1c(=O)c(CCC(=O)OCC(=O)NC(=O)NCCC(C)C)nc2ccccc21	-9.31
O=C(CN1C(=O)NC2(CCCCCC2)C1=O)NCCc1ccccc1	1.14
Cc1ccc(CNC(=O)Nc2ccccc2)n1C	12.3
N#CCSc1nnc(C2CCCCC2)n1Cc1ccccc1	-11.6
COc1ccc(CCC(=O)Nc2ncc(C)s2)cc1OC	16.2
Cc1cc(C)c(OCCCCN2CCC(C)CC2)c(Br)c1	-72.7
CCCCc1nc(C(N)=O)c2[nH]c(=O)n(-c3ccc(OC)cc3OC)c2n1	1.88
CCN(CC1COc2ccccc2O1)C(=S)NC1CC2CCC1C2 (centres unmarked)	1.34
Cc1ccc(-c2csc(N3CCN(CCCn4c(C(F)(F)F)nc5ccccc54)CC3)n2)cc1	-4.95
CC(C)Cc1ccc(CN2CCCC(NC(=O)CCN3CCOCC3)C2)cc1 (centres unmarked)	-37.4
COCc1ccc(C(=O)N2CCCC(Nc3ccc(C(C)C)cc3)C2)o1 (centres unmarked)	-0.274
COc1cc(COCC(O)CN2CCN(Cc3ccc4c(c3)OCO4)CC2)cc(OC)c1OC.Cl (centres unmarked)	-0.319
CC(C)n1nc(C(=O)Nc2ccc3c(c2)OCO3)c2ccccc2c1=O	11
O=C1/C(=C\c2ccco2)SC(=S)N1Cc1ccccc1	10.8
CCN1CCN(C(c2ccccc2)c2nnnn2Cc2ccc(OC)cc2)CC1.Cl (centres unmarked)	10.7
CCCn1cnc2cc(NCc3ccccc3O)ccc21	-0.21
COC(=O)c1ccc(C(=O)OC)c(NC(=O)C2CC2)c1	-68.9
C/C(=N\NC(=O)c1cccs1)C(C)(C)C	5.21
Cc1ccc(OCC(O)CN2CCOCC2)cc1 (centres unmarked)	8.2
COC(=O)c1[nH]c2cccc(C)c2c1NC(=O)CN1CCN(C(=O)c2ccco2)CC1	-16.9
CS(=O)(=O)Nc1ccc(C2=NN(C(=O)c3ccco3)C(c3ccccc3)C2)cc1 (centres unmarked)	-77.6
COc1ccc(CCNCc2ccccc2F)cc1.O=C(O)C(=O)O	-22.8

Structure (SMILES)	hERG current change (%, negative = inhibition) at 10uM [%]
O=C(CCCN1C(=O)/C(=C/c2cccc(Br)c2)SC1=S)NCCCN1CCOCC1	-18.1
Cc1cccc(N2CCN(C(=O)CCn3c(=O)[nH]c4ccsc4c3=O)CC2C)c1 (centres unmarked)	21.5
CC1(C)CC(=O)c2cn3nc(C(F)(F)F)nc3nc2C1	4.21
CCOC(=O)C1CCCN(CC(O)COCc2ccc3c(c2)OCO3)C1 (centres unmarked)	-23.5
O=C(CN1CCOCC1)Nc1ccccc1F	0.862
CCCc1cc(=O)[nH]c(SCC(=O)NN(c2ccccc2)c2ccccc2)n1	-1.04
O=c1[nH]c(=O)n(CCc2ccccc2)c(O)c1C=NCCCn1ccnc1	-2.66
CCN(CC)c1ccc(N2C(=NC(=O)C3CCCO3)SC3CS(=O)(=O)CC32)cc1 (centres unmarked)	3.6
C/C(CC(=O)Nc1cccc(Cl)c1C)=N\NC(=O)Cc1csc(N)n1	2.42
Cc1ccc(C2=NS(=O)(=O)N(C)C(C(=O)NCc3ccco3)=C2)cc1	-58.4
CCOC(=O)N1CCN(C(=O)CSCC(=O)Nc2nc(-c3ccccc3)cs2)CC1	-50.5
CC(C)CCNC(=O)C1CCN(C(=O)N(C)C)CC1	14.5
CC1=CCC2C(=O)N(CCc3c[nH]c4ccccc34)C(=O)C2C1 (centres unmarked)	-9.31
CSc1nnc([C@@H](NC(=O)OC(C)(C)C)C(C)C)o1	-13.6
Cc1sc2nc(CN3CCOCC3)nc(N3CCOCC3)c2c1C.O=C(O)C(=O)O	-10.8
N#Cc1cc2ccccc2nc1SCC(=O)Nc1ccc(S(=O)(=O)N2CCCC2)cc1	6.03
CCS(=O)(=O)c1nc(S(=O)(=O)c2ccc(C)cc2)c(NCCCN2CCCC2=O)s1	-11.3
CC1CCCC(C)N1CCCNC(=O)CCn1c(=O)c2cccn2c2cccnc21 (centres unmarked)	16.7
Cc1nc2ccc(C(=O)N/N=C/c3ccccc3O)cc2[nH]1	9.25
CS(=O)(=O)O.CSc1ccc2c(c1)C(N1CCN(C)CC1)Cc1ccccc1S2 (centres unmarked)	-65.9
O=C(NCCN1CCOCC1)c1ccc(Cl)c([N+](=O)[O-])c1	16.5
O=C(Nc1nccs1)C1CCN(S(=O)(=O)c2ccccc2)CC1	-14.1
O=C(CN1CCCCCCC1)Nc1ccc(Cl)cc1Cl	35.9

Structure (SMILES)	hERG current change (%, negative = inhibition) at 10uM [%]
COc1ccccc1NCC(=O)n1nc(C)cc1C	29.8
CCCCc1c(C)nc2c(OC)cccc2c1SCC(=O)O	12.3
CCc1ccc(S(=O)(=O)N2CCCC(N3CCN(c4ccc(OC)cc4)CC3)C2)cc1 (centres unmarked)	-65.4
O=C(O)C(=O)O.c1ccc(CN2CCN(CCOCCOc3ccc4c(c3)CCC4)CC2)cc1	-5.19
COc1ccc(Nc2c(C)cccc2C)cc1	17.7
CN(C)C(CNc1ncnc2sc3c(c12)CCCCC3)c1ccco1 (centres unmarked)	-35.4
O=C(CSC1=NCCS1)Nc1ccnc2ccccc12	-5.91
COc1ccc(NC(=O)CN2CCN(S(=O)(=O)c3ccc(F)cc3)CC2)cc1Cl	-1.67
O=C(COc1ccc(-n2cnnn2)cc1)Nc1ccccc1OC(F)F	4.44
CNC(=S)Nc1cc(OC)c(NC(=O)c2ccco2)cc1OC	14.9
Cc1ccc(CN2CCN(Cc3cnc(N4CCOCC4)s3)CC2CCO)cc1 (centres unmarked)	-46.7
Cc1ccnn1C(C)C(=O)O (centres unmarked)	26.3
O=[N+]([O-])c1cc(Cl)cc(/C=N/NC(=S)Nc2ccc(S(=O)(=O)N3CCOCC3)cc2)c1O	14.3
Br.O=C(CN1C2=NCCN2c2ccccc21)c1ccc2c(c1)OCO2	-60.9
COc1ccc2oc(C(=O)N(C)CCOc3ccccc3)c(C)c2c1	-28.9
O=C(N/N=C/c1ccc(O)cc1)c1ccc(COc2cc(Cl)ccc2Cl)o1	7.07
CCN(CC)C(=O)C(=O)N/N=C/c1cccc(Br)c1	-8.07
CCOc1ccc(-c2c(C(=O)N/N=C/c3cccnc3)nnn2-c2nonc2N)cc1	9.94
COc1ccc(NC(=O)C(=O)NCC(c2ccco2)N2CCc3ccccc3C2)cc1OC (centres unmarked)	-69.4
Cc1nc2ccccc2c(=O)n1NC(=O)C1CC1	16.3
